Assay outcomes deposited in PubChem BioAssay by National Center for Advancing Translational Sciences (NCATS).
An excerpt weighted towards active compounds, which were near 21% of everything screened.
Pf growth 48h: Primary qHTS for delayed death inhibitors of the malarial parasite plastid, 48 hour incubation; 310,000 tested, 5.9% active; P. falciparum luciferase growth in erythrocytes, 48 h; Potency, µM (series often up to 28.7 µM), without a hit: top-dose activity change, negative = inhibition, usual class: inhibitors; note: potency is the fitted concentration of half-maximal effect; % is set by controls: 0 for no effect and ±100 for the full control effect
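Read-out is firefly luciferase luminescence from an integrated reporter in P. falciparum, so falling signal marks reduced parasite growth. Infected erythrocytes were at 2% hematocrit and 0.1% parasitemia (final) in Albumax-supplemented RPMI 1640.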
NS1 function inh: qHTS Assay for Inhibitors of Influenza NS1 Protein Function. Potency, µM (series often up to 46.1 µM), for the others: at the highest dose activity, positive = more growth. 270,000 tested, 0.4% active; calls by dose curve; note: potency is the fitted concentration of half-maximal effect; actives are rising curves; nearly all actives have a fitted effect of over 50% in size
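A cell-based growth assay was used: compounds that relieve NS1-induced slow growth of budding yeast raise OD600. Assay medium was yeast nitrogen base with ammonium sulphate and -URA supplement, pH 6.0, with 2% galactose.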
Pf growth 96h: Primary qHTS for delayed death inhibitors of the malarial parasite plastid, 96 hour incubation; P. falciparum luciferase reporter growth, 96 h; Potency, µM (series often up to 28.7 µM), without a hit: top-dose activity change, negative = inhibition, hits mostly inhibitors; 320,000 tested, 6.9% active; AID 504834, 2011; note: potency is the fitted concentration of half-maximal effect; % is set by controls: 0 for no effect and ±100 for the full control effect
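Luminescence readout: decreased luciferase signal marks inhibited growth of reporter-expressing P. falciparum in infected red cells (2% hematocrit, 0.05% parasitemia final), exposed to compound two generations (96 h, 37 C, 5% CO2).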
CHX counter: Cycloheximide Counterscreen for Small Molecule Inhibitors of Shiga Toxin | cell reporter, cycloheximide protein synthesis inhibition counterscreen | max response, % | 300,000 tested, 12% active | AID 2314, 2010; in the data active = max response mostly above about 13%, no sharp cut-off; inactive = mostly below about 14%; note: read at 38.3 µM for the half of the compounds with a filed dose; 0% is about no effect
Shiga toxin inh: A qHTS for Small Molecule Inhibitors of Shiga Toxin | Vero cells, Shiga toxin protein synthesis inhibition reporter | inhibition, % at 38.7 µM | 290,000 tested, 9.2% active | AID 2315, 2010; in the data active = inhibition mostly above about 28%, no sharp cut-off; inactive = mostly below about 43%; note: 0% is about no effect
Starred values were filed as active, the others as inactive; ? = inconclusive; . = no result shown; [ ] = another dose, or the depositor's remark. Unless noted, calls come from the whole dose curve; as a rule, active = well fitted inhibition curve with a large enough effect; inconclusive = small, poorly fitted or top-dose-only effect, or another doubt; inactive = no such curve, though single readings can be large or run the other way.

SMILES	Pf growth 48h	NS1 function inh	Pf growth 96h	CHX counter	Shiga toxin inh
CCCN1CCN(S(=O)(=O)c2ccc(-n3cnnn3)cc2)CC1	15.3%	-14.3%	-8.7%	-0.8	-6.9
CC1CCCC(C)N1C(=O)COC(=O)Cc1ccc(F)cc1 (centres undefined)	-16.9%	-5.9%	0.9%	4.2	-2.5
C#CCOc1nc(OCC#C)nc(OCC#C)n1	-8.4%	-5.7%	-22.2%	-3.1	-10.7
O=C(NNC1=C(C(=O)C(F)(F)F)CCC1)c1ccc(Cl)cc1	19.4%	-126.0%	2.94µM*	17.6*	86.1*
O=C(NC(=S)Nc1ccccc1O)c1ccc(-c2ccc(Cl)cc2)o1	7.2%	-47.1%	0.0%	-2.4	-3.8
CCn1c(C(c2ccccc2)c2ccccc2)n[nH]c1=S	.	7.0%	?	-4.8	-12.8
O=C(CSc1n[nH]c(-c2ccccc2Cl)n1)NCc1cccc(C(=O)O)c1	11.3%	3.4%	?	-2.2	9.9
CC(C)C(=O)Nc1cccc(NC(=S)NC(=O)c2ccc(Cl)cc2)c1	27.0%	16.4%	6.2%	64.8*	67.2*
Cc1nnc(NC(=O)c2sc3nc(-c4cccs4)cc(C(F)(F)F)c3c2N)s1	125.1%	8.1%	116.9%	41.5*	57.4*
O=C1c2cccc(OCC(=O)N3CCCc4ccccc43)c2CCN1Cc1ccc(Br)cc1	?	1.8%	?	12.3	-4.7
Cc1nc2ccc(NC(=O)c3ccc(=O)[nH]c3)cc2s1	?	-8.4%	-19.9%	-6.2	19.3
Cc1ccsc1C(=O)OCc1csc(-c2ccccc2)n1	268.8%	-57.3%	.	25.8*	102.3*
O=C(N/N=C/c1cc(Br)c(O)c(Br)c1O)c1cccnc1	10.4µM*	7.8%	-13.9%	1.1	1.9
CCOc1ccc(CC(=O)N/N=C/c2cccnc2)cc1OCC	-0.2%	7.5%	15.6%	7.3	-12.6
COc1ccc(C(=O)Nc2ccc(S(=O)(=O)N3CCCCC3)cc2)cc1OC	-20.8%	-45.8%	36.1%	-1.4	-6.4
COc1ccc(OC)c(CC(NC(C)=O)C(=O)NC2CCN(C(=O)c3cccc(C)c3)CC2)c1 (centres undefined)	1.9%	8.8%	35.7%	-4.6	-5.2
COc1cc(NC(=O)c2ccc(-c3cccc([N+](=O)[O-])c3)o2)ccc1NC(=O)C(C)C	10.4µM*	-8.4%	-13.0%	2.0	-7.1
NC(=O)OC[C@@H]1[C@H](NC(=O)/C(=N/OCC(=O)O)c2csc(N)n2)C(=O)N1S(=O)(=O)O	?	.	0.426µM*	.	.
Cc1cc(=O)[nH]c(Nc2ccccc2C)n1	-10.8%[0.00184 µM]	4.9%	?	-1.5	-7.5
COc1cccc(-c2nc(CS(=O)(=O)CC(=O)NC3CCCc4ccccc43)c(C)o2)c1 (centres undefined)	.	-0.9%	?	7.0	30.7
Cc1cccc(NC(=O)c2cccc(OC(=S)N3CCOCC3)c2)c1	?	-22.4%	12.5%	-2.7	31.1
CCOc1cc(NC(=O)Nc2ccc(F)cc2)c(OCC)cc1NC(=O)CC	0.5%	-34.0%	3.0%	1.1	-2.0
O=C(OCC(=O)N1CCCCCC1)c1n[nH]c(=O)c2ccccc12	0.0%	-0.4%	2.4%	-1.0	-13.9
COc1ccc(CN(C)C(C)C(=O)Nc2ccc(S(=O)(=O)N3CCOCC3)cc2)c(OC)c1 (centres undefined)	?	.	?	10.4	-3.4
Cc1cc(C)c(NC(=O)c2cc(S(=O)(=O)N3CCOCC3)ccc2F)c(C)c1	-17.0%	9.4%	30.8%	5.3	-1.3
SMILES	Pf growth 48h	NS1 function inh	Pf growth 96h	CHX counter	Shiga toxin inh
COCCNC(=O)CSc1nc2cc3c(cc2c(=O)n1CCCC(=O)NCc1ccc(OC)cc1)OCO3	3.5%	.	?	10.8	2.4
Cc1cc(C)c2c(CC(=O)NCc3ccco3)coc2c1	7.9%	-8.9%	1.04µM*	9.1	16.1
Cc1ccc2cccc(Oc3ncnc4scc(-c5ccc(Cl)cc5)c34)c2n1	?	11.3%	10.4µM*	-3.9	-11.4
COc1ccc(NC(=O)C2CCCCN2N)cc1OCC(C)C (centres undefined)	?	20.5%	.	-2.0	1.9
COc1ccc(CNC(=S)N2CCN(S(=O)(=O)c3cccc(F)c3)CC2)cc1	?	-4.4%	3.29µM*	-3.1	2.0
Cc1cc(C)nc(Sc2ccc(/C=C(\C#N)C(=O)Nc3ccccc3)o2)n1	-0.7%	0.5%	.	14.8	14.1
CCOc1cc(CNc2ccc(N3CCCC3)cc2)cc(Cl)c1OC	2.94µM*	8.2%	5.22µM*	20.3	41.2*
COc1ccc(S(=O)(=O)N(C)CC(=O)NCc2ccco2)cc1OC	-3.4%	3.0%	-8.6%	-3.1	-8.0
O=C(N=Nc1c(O)[nH]c2ccccc12)c1cccc(S(=O)(=O)N2CCCCC2)c1	9.28µM*	?	3.29µM*	12.3*	63.2*
CCOc1ccc(S(=O)(=O)N2CCC(C(=O)N3CCN(Cc4ccccc4)CC3)CC2)cc1	9.28µM*	-4.6%	0.5%	5.5	-9.5
C=CCn1c(SCC(=O)c2[nH]c(C)c(C(=O)OC)c2C)nc2scc(-c3ccc(OC)c(OC)c3)c2c1=O	?	17.8%	2.94µM*	-2.3	-10.1
Cc1ccc(O)c(NC(=O)c2cc(-c3ccc(F)cc3)on2)c1	104.6%	.	-12.5%	41.5*	40.7
O=S(=O)(c1ccccc1F)N1CCN(C(=S)NCc2ccccc2)CC1	3.7µM*	.	2.62µM*	-1.4	-6.2
Cc1nc(SCc2c(F)cccc2Cl)n[nH]1	26.5%	-7.1%	11.0%	14.8*	23.6
CN(C)c1ccc(C=C2C(=O)OC(C)(C)OC2=O)cc1	-5.8%	.	?	5.3	17.8
Cc1ncc(/C=C2\C(=O)Nc3ccccc32)[nH]1	22.6%	7.9%	?	26.2*	40.2*
CCc1cccc2c(C(=O)COC(=O)c3ccc(O)cc3)c[nH]c12	38.7%	15.3%	-26.2%	36.9*	53.1*
Cc1ccc(/C=N/Nc2ccc(Cl)nn2)cc1	70.5%	-4.7%	0.0%	13.2*	44.7*
CCOc1ccc(CNC(=O)CCS(=O)(=O)Cc2ccccc2C)cc1OC	?	.	9.28µM*	-4.7	-4.7
O=C(CNC(=O)c1ccccc1F)OCc1csc(-c2ccccc2)n1	76.7%	-32.4%	52.1%	18.1*	31.4
O=C(N/N=C1\CCCCc2ccccc21)c1ccccn1	86.9%	.	-2.1%	44.0*	89.9*
COc1ccccc1-n1cc(C(=O)NCC(=O)N2CCN(Cc3ccccc3)CC2)c2ccccc2c1=O	?	.	-96.4%	2.5	-10.2
CCC1(c2ccc(Cl)cc2)NC(=S)N(c2ccc(C)c(C)c2)N1 (centres undefined)	-8.2%	1.4%	-13.2%	-3.1	10.9
CCN(CC)C1=CC(=[N+]2CCCC2)CC(C)(C)C1	1.31µM*	1.9%	0.37µM*	-5.7	-21.7
Cc1cc(C)c2nc(NNC(=O)c3cc(-c4cccs4)nc4ccccc34)sc2c1	1.85µM*	2.0%	3.29µM*	-2.6	-14.7
COCCCn1cnc2oc3nc4ccccc4nc3c2c1=O	112.8%	-16.4%	79.4%	37.1*	98.1*
CSCCC(NC(=O)c1ccc(Cl)cc1Cl)C(=O)N(C)Cc1nc2ccccc2c(=O)[nH]1 (centres undefined)	-18.1%	.	11.4%	.	.
